From the supplement of paper PMC3334620
In all, about 33,000 sequences were measured (“E-score (-0.5 to 0.5)”: median about -0.04, highest 2% from about 0.36 on). This excerpt belongs to a sample that is enriched for the highest values.

What follows are sequences tested against T1, Hmlalpha2 (UniProt P0CY09) (assay: PBM E-score (8-mer binding enrichment) (E-score (-0.5 to 0.5)); higher = stronger / more preferred TF binding). Details: protein concentration: 200 nM; construct: GST-full length.
T1 sequence: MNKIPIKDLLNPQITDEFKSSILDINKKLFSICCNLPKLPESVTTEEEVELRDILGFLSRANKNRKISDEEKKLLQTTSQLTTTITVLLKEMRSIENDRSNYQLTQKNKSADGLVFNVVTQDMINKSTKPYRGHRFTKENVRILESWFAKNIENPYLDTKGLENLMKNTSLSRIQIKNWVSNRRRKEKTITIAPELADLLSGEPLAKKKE
Experimental: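 Universal 'all 10-mer' protein binding microarrays (Agilent AMADID 015681) probed with GST-tagged S. cerevisiae TFs (full-length or DBD) made by in vitro transcription/translation (PURExpress), about 100-200 nM. Bound TF was detected with fluorescent anti-GST. Each ungapped 8-mer (which stands for itself and its reverse complement) is scored by the PBM enrichment score (E-score), a modified Wilcoxon-Mann-Whitney statistic from -0.5 to +0.5, computed with the Universal PBM Analysis Suite. Scale: above 0.35 generally sequence-specific binding.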

Question: Which “PBM E-score” value does the source give for CGTGTAAC here?
Answer: 0.443

Question: For ACGGTGTA, which “PBM E-score” value is on record?
Answer: 0.205

Question: For GCACATAA, which “PBM E-score” value is on record?
Answer: 0.12

Question: Which “PBM E-score” value does the source give for AGCCCTAA here?
Answer: 0.00565

Question: Which “PBM E-score” value does the source give for CCAAGTCC here?
Answer: -0.309

Question: How did the “PBM E-score” value turn out when AGTAAACA was run?
Answer: 0.337

Question: With CGACGTTA as the sequence, how does the “PBM E-score” value read?
Answer: 0.231

Question: Which “PBM E-score” value does the source give for CTAACATA here?
Answer: 0.273

Question: With CAGAGCTC as the sequence, how does the “PBM E-score” value read?
Answer: -0.142

Question: How did the “PBM E-score” value turn out when GTAATACA was run?
Answer: 0.397

Question: For GGTGGGGA, which “PBM E-score” value is on record?
Answer: -0.0925

Question: How did the “PBM E-score” value turn out when AGATATAA was run?
Answer: 0.127

Question: For GTTGTGGA, which “PBM E-score” value is on record?
Answer: 0.0527

Question: Which “PBM E-score” value does the source give for ATCCAGCA here?
Answer: -0.0498

Question: Which “PBM E-score” value does the source give for CTTGTTCC here?
Answer: -0.0361

Question: Which “PBM E-score” value does the source give for CACGTAAA here?
Answer: 0.405

Question: With CACACAAC as the sequence, how does the “PBM E-score” value read?
Answer: 0.27

Question: How did the “PBM E-score” value turn out when CTGTTCTA was run?
Answer: 0.102

Question: Which “PBM E-score” value does the source give for GTACGTAA here?
Answer: 0.34

Question: With CATTCTGA as the sequence, how does the “PBM E-score” value read?
Answer: -0.213

Question: For AGTAAAAA, which “PBM E-score” value is on record?
Answer: 0.196

Question: For GCGTAACA, which “PBM E-score” value is on record?
Answer: 0.29

Question: ATGAGAAA was tested. Which “PBM E-score” value did it give?
Answer: 0.0401

Question: AAGCGTGA was tested. Which “PBM E-score” value did it give?
Answer: -0.0159

Question: GAACACGC was tested. Which “PBM E-score” value did it give?
Answer: 0.299

Question: AGGGTAAA was tested. Which “PBM E-score” value did it give?
Answer: 0.0323

Question: CTTCTAGC was tested. Which “PBM E-score” value did it give?
Answer: -0.197

Question: How did the “PBM E-score” value turn out when AGTCGGGG was run?
Answer: -0.191

Question: CTTAAACA was tested. Which “PBM E-score” value did it give?
Answer: 0.128

Question: How did the “PBM E-score” value turn out when AGACACAT was run?
Answer: 0.128

Question: Which “PBM E-score” value does the source give for AAATACAT here?
Answer: 0.441

Question: With CCGTGTAG as the sequence, how does the “PBM E-score” value read?
Answer: 0.452

Question: How did the “PBM E-score” value turn out when TAAGTCGA was run?
Answer: -0.0631

Question: For ATGCACAC, which “PBM E-score” value is on record?
Answer: 0.106

Question: With CACATGTG as the sequence, how does the “PBM E-score” value read?
Answer: 0.163

Question: With ACATTTAC as the sequence, how does the “PBM E-score” value read?
Answer: 0.348

Question: How did the “PBM E-score” value turn out when AAACATCC was run?
Answer: 0.17

Question: GGTGTAAC was tested. Which “PBM E-score” value did it give?
Answer: 0.288

Question: With CCGATCAA as the sequence, how does the “PBM E-score” value read?
Answer: -0.0314

Question: For CGCGTAAC, which “PBM E-score” value is on record?
Answer: 0.342

Question: For ACGTAAAC, which “PBM E-score” value is on record?
Answer: 0.295

Question: CGCGTAAA was tested. Which “PBM E-score” value did it give?
Answer: 0.454

Question: How did the “PBM E-score” value turn out when TACGTAAA was run?
Answer: 0.41

Question: How did the “PBM E-score” value turn out when ATGTCAAT was run?
Answer: 0.4

Question: AATTACCC was tested. Which “PBM E-score” value did it give?
Answer: -0.0352

Question: With AGTGTAAG as the sequence, how does the “PBM E-score” value read?
Answer: 0.116

Question: For GCTTAACC, which “PBM E-score” value is on record?
Answer: -0.00807

Question: For ACACTGTA, which “PBM E-score” value is on record?
Answer: 0.116

Question: CTATGTAC was tested. Which “PBM E-score” value did it give?
Answer: 0.401

Question: With CGGGATAC as the sequence, how does the “PBM E-score” value read?
Answer: -0.16

Question: GACACGTA was tested. Which “PBM E-score” value did it give?
Answer: 0.293

Question: ATTACAGC was tested. Which “PBM E-score” value did it give?
Answer: 0.141

Question: With ACTACACC as the sequence, how does the “PBM E-score” value read?
Answer: 0.166

Question: How did the “PBM E-score” value turn out when CACATGCG was run?
Answer: 0.141

Question: With ACTAACCC as the sequence, how does the “PBM E-score” value read?
Answer: 0.0236

Question: How did the “PBM E-score” value turn out when ACAATTCT was run?
Answer: 0.156

Question: How did the “PBM E-score” value turn out when CACAGGTC was run?
Answer: -0.101

Question: For AATACATC, which “PBM E-score” value is on record?
Answer: 0.368

Question: Which “PBM E-score” value does the source give for AACACAAA here?
Answer: 0.261

Question: With CACCAGTA as the sequence, how does the “PBM E-score” value read?
Answer: -0.0753

Question: Which “PBM E-score” value does the source give for CCAAGCAG here?
Answer: -0.127

Question: CGCATGTA was tested. Which “PBM E-score” value did it give?
Answer: 0.422

Question: For CAGGAGCA, which “PBM E-score” value is on record?
Answer: -0.173

Question: CCCCCGCG was tested. Which “PBM E-score” value did it give?
Answer: -0.241

Question: With CGTGTACA as the sequence, how does the “PBM E-score” value read?
Answer: 0.467

Question: Which “PBM E-score” value does the source give for CTAACACC here?
Answer: 0.153

Question: With TGTAGAAA as the sequence, how does the “PBM E-score” value read?
Answer: 0.429

Question: For GACCTCCA, which “PBM E-score” value is on record?
Answer: -0.0969

Question: With ACGTGTCG as the sequence, how does the “PBM E-score” value read?
Answer: 0.308

Question: How did the “PBM E-score” value turn out when AAAACACT was run?
Answer: 0.148

Question: Which “PBM E-score” value does the source give for GGTTAACC here?
Answer: -0.142

Question: How did the “PBM E-score” value turn out when AATCCTTG was run?
Answer: 0.103

Question: For ACATGTAC, which “PBM E-score” value is on record?
Answer: 0.412

Question: Which “PBM E-score” value does the source give for CGTTTACA here?
Answer: 0.452

Question: How did the “PBM E-score” value turn out when ACATGTTA was run?
Answer: 0.461

Question: For ACGTACAT, which “PBM E-score” value is on record?
Answer: 0.381

Question: GCTATCAA was tested. Which “PBM E-score” value did it give?
Answer: -0.0322

Question: CAGGGCCG was tested. Which “PBM E-score” value did it give?
Answer: -0.121

Question: AACATGTG was tested. Which “PBM E-score” value did it give?
Answer: 0.395

Question: Which “PBM E-score” value does the source give for ATGCGTAC here?
Answer: 0.273

Question: For AGATTCTA, which “PBM E-score” value is on record?
Answer: 0.0504

Question: For AACATAAC, which “PBM E-score” value is on record?
Answer: 0.403

Question: Which “PBM E-score” value does the source give for AGCTCTTC here?
Answer: -0.21

Question: For ACCCGACC, which “PBM E-score” value is on record?
Answer: -0.145

Question: For CGCCAGAG, which “PBM E-score” value is on record?
Answer: -0.305

Question: With AATACGTC as the sequence, how does the “PBM E-score” value read?
Answer: 0.226

Question: For ACACAACT, which “PBM E-score” value is on record?
Answer: 0.317

Question: With ATGGTCGA as the sequence, how does the “PBM E-score” value read?
Answer: -0.0159

Question: For AACCATGT, which “PBM E-score” value is on record?
Answer: 0.368

Question: Which “PBM E-score” value does the source give for CGCGTGCA here?
Answer: -0.0161

Question: With CTGCCAGC as the sequence, how does the “PBM E-score” value read?
Answer: -0.238

Question: For CCCTTAAC, which “PBM E-score” value is on record?
Answer: -0.0469

Question: How did the “PBM E-score” value turn out when ATAACCAC was run?
Answer: -0.0123

Question: How did the “PBM E-score” value turn out when ATACGTAC was run?
Answer: 0.242

Question: For CTCGTAGA, which “PBM E-score” value is on record?
Answer: -0.0578

Question: ATTTGCGA was tested. Which “PBM E-score” value did it give?
Answer: 0.0385

Question: For GGCGTGCA, which “PBM E-score” value is on record?
Answer: -0.128

Question: For ACATGACA, which “PBM E-score” value is on record?
Answer: 0.412

Question: For CCCGTGTA, which “PBM E-score” value is on record?
Answer: 0.451

Question: How did the “PBM E-score” value turn out when CACGCGTC was run?
Answer: 0.174

Question: For GCCGCGGC, which “PBM E-score” value is on record?
Answer: -0.242

Question: Which “PBM E-score” value does the source give for GCACGCTA here?
Answer: -0.192

Question: With ACACGGGC as the sequence, how does the “PBM E-score” value read?
Answer: 0.325

Question: Which “PBM E-score” value does the source give for ACGTGTGG here?
Answer: 0.136

Question: GGTTTACA was tested. Which “PBM E-score” value did it give?
Answer: 0.396
